# Bioassay records from PubChem.
# PNC assembly inh = inhibitors of perinucleolar compartment assembly; AID 2417; activity change (PNC), negative = inhibition, % at 10 µM; 140,000 compounds, 3.1% hits; PC3M PTB-GFP, PNC prevalence imaging, 16 h; active compounds read low;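 active = readout at or below -70, meaning at least 70% loss of cells showing the perinucleolar compartment, a nuclear body marking cancer cells; inconclusive = readout between -30 and a set limit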
#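 PC3M cells stably expressing PTB-GFP, 750–1000 cells/well, treated 16 h at 37 °C with compound (23 nl of library stock), in duplicate. After paraformaldehyde fixation and Hoechst stain, imaged at 20x; PNC prevalence scored by image analysis.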
# HPGD inh = inhibitors of human 15-hydroxyprostaglandin dehydrogenase (HPGD). purified HPGD, NADH fluorescence kinetic, PGE2 substrate. Potency, µM, hits mostly inhibitors. 150,000 compounds, 4.3% hits. AID 894
#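 20 nM HPGD preincubated 15 min at room temperature with compound in 50 mM Tris-HCl pH 8, 0.01% Tween 20. Started with 1 mM NAD+ and 30 uM prostaglandin E2; NADH fluorescence (360/450 nm) read 5 times over 30-s intervals, last minus first.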
# JMJD2E inh = blocks human JMJD2E demethylase activity; 230,000 compounds, 1.6% hits; JMJD2E catalytic domain, FDH-coupled NADH fluorescence (FDH is formaldehyde dehydrogenase); AID 2147; B2RXH2; Potency, µM (doses to about 57.1 µM), usual class: inhibitors; also: nearly all actives have a fitted effect of over 50% in size
# ALDH1A1 inh = inhibitors of human aldehyde dehydrogenase 1A1; P00352; Purified ALDH1A1, NADH fluorescence, propionaldehyde substrate; Potency, µM (doses to about 75.3 µM), hits mostly inhibitors; 220,000 compounds, 7.3% hits
# Target sequence (P00352 whole entry, looked up): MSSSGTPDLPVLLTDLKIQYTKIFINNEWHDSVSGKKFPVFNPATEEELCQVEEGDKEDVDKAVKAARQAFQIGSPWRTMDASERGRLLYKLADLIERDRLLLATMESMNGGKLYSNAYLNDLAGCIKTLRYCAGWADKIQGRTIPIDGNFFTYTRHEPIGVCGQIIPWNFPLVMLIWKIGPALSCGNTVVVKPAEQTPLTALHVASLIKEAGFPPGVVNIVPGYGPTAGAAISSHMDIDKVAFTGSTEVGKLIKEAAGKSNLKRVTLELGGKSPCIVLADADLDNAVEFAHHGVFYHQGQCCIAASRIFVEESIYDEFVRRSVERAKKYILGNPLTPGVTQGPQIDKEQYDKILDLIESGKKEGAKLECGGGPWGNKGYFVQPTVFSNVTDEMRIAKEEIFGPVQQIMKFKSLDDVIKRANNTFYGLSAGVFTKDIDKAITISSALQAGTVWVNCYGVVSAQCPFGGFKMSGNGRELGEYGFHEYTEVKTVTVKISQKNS
# A number is an active result; - = inactive; ? = inconclusive; . = not tested or not shown; ! = not confirmed by another sample. This is a sample that favours compounds with a hit; in the whole collection about 11% have one here. Unless noted, calls follow the shape of the dose curve; as a rule, active = well fitted inhibition curve with a large enough effect (not every such curve was filed as active); inconclusive = small, poorly fitted or top-dose-only effect, or another doubt; inactive = no such curve, though single readings can be large or run the other way.
SMILES,PNC assembly inh,HPGD inh,JMJD2E inh,ALDH1A1 inh
O=C(CSc1nnc(CNc2ccccc2)o1)c1ccc2c(c1)OCCO2,-,-,-,14µM
CC1CCC(C(=O)NC(C(=O)N2CCN(c3ccccn3)CC2)C(C)C)CC1 (stereo unspecified),-114,-,-,-
COc1cccc(-n2c(SCC(N)=O)nc3c([nH]c4ccccc43)c2=O)c1,-,-,?,?
O=[N+]([O-])c1cc2c(cc1/C=N/n1c(-c3ccccc3)n[nH]c1=S)OCO2,?,3.2µM,-,13µM
O=C(COc1cccnc1[N+](=O)[O-])Nc1ccc(Cl)c(S(=O)(=O)N2CCOCC2)c1,.,.,-,14µM
CC(=O)c1ccc(NC(=O)CC23CC4CC(C2)CC(n2nnc(C)n2)(C4)C3)cc1,.,.,-,-
O=C(NCc1cccs1)c1ccncc1,-,-,-,-
CCN(CC)S(=O)(=O)c1cc(C(=O)OCC(=O)c2ccc3c(c2)NC(=O)CO3)ccc1Cl,-,-,-,?
Cc1ccc(/C=C/C(=O)c2ccc(C)cc2)cc1,-,-,-,-
COc1cc([N+](=O)[O-])ccc1NC(=O)COC(=O)c1ccc(NC(N)=O)cc1,.,.,-,.
O=C1CCCN1CCC1CCN(C2CC(=O)N(Cc3ccc(N4CCCC4=O)cc3)C2=O)CC1 (stereo unspecified),?,-,-,?
O=C(O)CCCNc1c(C(=O)Nc2ccc(Cl)cc2)cc([N+](=O)[O-])cc1[N+](=O)[O-],.,.,-,-
CCCc1[nH]nc2c1C(c1cccc(OC(=O)c3ccco3)c1)C(C#N)=C(N)O2 (stereo unspecified),-,-,-,8.91µM
COc1ccc(NS(=O)(=O)c2ccc(C(=O)N3CCN(Cc4ccccc4)CC3)cc2)cc1,.,.,-,3.2µM
CCOC(=O)c1sc(SCC(=O)Nc2ccc(N(C)C)cc2)nc1N,?,-,-,22µM
O=C(NC1CCCCC1)C(c1cc2c(cc1[N+](=O)[O-])OCO2)N1CCCCC1 (stereo unspecified),-,?,?,28µM
Cc1nn(C)c(C(=O)NCc2ccc(Cl)cc2)c1Cl,-,-,-,-
CCN(CC)S(=O)(=O)c1ccc(NC2=NS(=O)(=O)c3ccccc32)cc1,-,-,?,?
O=C(CSc1nnnn1-c1ccccc1F)NNC(=O)c1ccco1,.,.,-,14µM
COc1ccc(NC(=O)CSc2ccc(-c3ccccn3)nn2)cc1OC,-,-,?,14µM
CCN(CC)C(=O)Cn1nnc(-c2ccc(C)o2)n1,-,-,-,25µM
CCOC(=O)c1c(NC(=O)CSc2cccc[n+]2[O-])sc(C(=O)Nc2ccccc2)c1C,.,.,-,28µM
CCOc1cc(/C=C2\C(=O)N(c3ccc(C(N)=O)cc3)N=C2C)ccc1OC(=O)c1cccs1,-,7.08µM,?,0.708µM
Cc1ccc(CNC(=O)COC(=O)c2cc3c(s2)CCC(C)C3)cc1 (stereo unspecified),-,.,-,-
COc1ccc(CCNC(=S)NC(=O)c2ccccc2)cc1OC,-101,25µM,-,?
SMILES,PNC assembly inh,HPGD inh,JMJD2E inh,ALDH1A1 inh
O=C(CCS(=O)(=O)c1cccc2nonc12)NCc1ccc(Cl)cc1,.,.,-,8.9µM
CCCCN(CC(=O)NCCOC)C(=O)Cn1nnc2ccccc21,.,.,-,-
COC(=O)N1CCC[C@@]2(CCN(c3ccccc3)C2)C1,.,-,.,-
CCC(Oc1ccccc1)C(=O)NCCOC (stereo unspecified),?,-,-,-
O=C1C2ON(c3ccccc3)C(c3ccccc3F)C2C(=O)N1c1ccccc1 (stereo unspecified),-,-,-,-
O=C(c1ccccc1-c1ncc[nH]1)N1CCc2c([nH]c3ccccc23)C1c1ccccn1 (stereo unspecified),.,.,-,-
CCN(CC)C(=O)c1ccc(S(=O)(=O)N2CCC(c3nc4ccccc4s3)CC2)cc1,-100,-,-,-
CCOc1cc(/C=C(\C#N)C(=O)NCc2cccnc2)ccc1O,.,.,-,-
O=C(COc1cc(=O)n2c(n1)SCCC2)c1ccccc1,-,16µM,-,14µM
O=C(O)c1ccc(COc2ccccc2/C=C2\NC(=O)N(Cc3ccc(F)cc3)C2=O)cc1,.,.,-,-
COc1cccc(C2CC(c3ccccc3)Nc3ncnn32)c1 (stereo unspecified),?,-,-,7.08µM
O=C(NC1CCCC1)c1cc(-c2cccs2)on1,-,12.6µM,-,?
Cc1ccccc1CSCC(=O)c1c(N)n(C)c(=O)n(C)c1=O,?,-,-,-
CCN(CC)S(=O)(=O)c1ccc2c(c1)C(=NO)c1cc(S(=O)(=O)N(CC)CC)ccc1-2,?,-,?,?
COc1ccc2c(c1OC)C(=O)OC2CC(=O)c1ccc(O)cc1 (stereo unspecified),?,25.1µM,-,28.2µM
CCN(CC)S(=O)(=O)c1ccc(C)c(NC(=O)/C=C/c2cccs2)c1,-,-,-,0.71µM
COC(=O)C1=C(C(=O)OC)N2C=CC=CC2(C)C(C(=O)OC)=C1C(=O)OC (stereo unspecified),?,35µM,-,-
Nc1c(Cl)cc(Cl)cc1Cl,.,-,.,-
O=C(NCCO)c1ccc(CSc2nc3ccccc3[nH]2)cc1,-,25µM,-,-
CCCCCCCCCCCCSCCOCCO,.,-,.,-
O=C(O)COc1ccc(/C=N/n2cnc3scc(-c4cccs4)c3c2=O)cc1,-,-,-,7.1µM
CC(C)c1cc(C(=O)NCCc2ccccc2)no1,.,.,-,-
COC(=O)C1=C(C)N(CCc2ccc(OC)cc2)C(=O)C1,-,-,-,10µM
Cc1cccc(/C=N/NC(=O)NC2CCCCC2)c1,?,-,-,-
O=C(c1ccncc1)N1CCC2(CCCN(c3ccncc3)C2)CC1,.,-,.,-
SMILES,PNC assembly inh,HPGD inh,JMJD2E inh,ALDH1A1 inh
COc1cccc(-c2nc(NCc3cccs3)c3ccccc3n2)c1,.,.,.,-
CCc1ccc(Nc2c([N+](=O)[O-])c(=O)oc3ccccc23)cc1,.,.,-,.
CCOC(=O)c1c(NC(=O)Cn2nc(C(F)(F)F)cc2C)sc(C)c1C,-,?,-,-
CN(C(=O)c1cccc(COc2ccc(Cl)cc2Cl)c1)c1ccccc1,-,18µM,-,?
O=C(NNC(=O)c1sc2cccc(Cl)c2c1Cl)Nc1ccccc1,?,-,-,?
Cc1ccc(O)c(-c2cc(C(=O)NCc3ccc4c(c3)OCO4)[nH]n2)c1,-,3.2µM,-,?
Cc1nn(-c2ccccc2)c(Cl)c1/C=N\NC(=O)c1cncc(Br)c1,?,-,-,-
Cc1ccc(C(=O)CNc2ccc(C)c(Cl)c2)cc1,-,-,-,10µM
Cc1ccc(S(=O)(=O)/N=c2\ccc(Cl)cn2C(F)F)cc1,.,.,-,-
Cc1cc(C(=O)OCC(=O)c2cccc([N+](=O)[O-])c2)c2ccccc2n1,?,-,-,-
N#CC1=C(N)NC(SCC(=O)c2ccccc2)=C(C#N)C12CCCC2,-,?,-,12.6µM
